Legend:
Assay in all cases: log2 ratio of Biotin-Ahx-Ub-VS probe labelling (fragment/DMSO); higher = less target engagement (more negative = stronger competition), active = hit call of the paper (q ≤ 0.05, log2 ratio ≤ -1)
Details in all cases: compound concentration: 200 uM; treatment time: 3 h
USP19 = molecular target: T1, USP19 (UniProt O94966)
T1 sequence (whole entry): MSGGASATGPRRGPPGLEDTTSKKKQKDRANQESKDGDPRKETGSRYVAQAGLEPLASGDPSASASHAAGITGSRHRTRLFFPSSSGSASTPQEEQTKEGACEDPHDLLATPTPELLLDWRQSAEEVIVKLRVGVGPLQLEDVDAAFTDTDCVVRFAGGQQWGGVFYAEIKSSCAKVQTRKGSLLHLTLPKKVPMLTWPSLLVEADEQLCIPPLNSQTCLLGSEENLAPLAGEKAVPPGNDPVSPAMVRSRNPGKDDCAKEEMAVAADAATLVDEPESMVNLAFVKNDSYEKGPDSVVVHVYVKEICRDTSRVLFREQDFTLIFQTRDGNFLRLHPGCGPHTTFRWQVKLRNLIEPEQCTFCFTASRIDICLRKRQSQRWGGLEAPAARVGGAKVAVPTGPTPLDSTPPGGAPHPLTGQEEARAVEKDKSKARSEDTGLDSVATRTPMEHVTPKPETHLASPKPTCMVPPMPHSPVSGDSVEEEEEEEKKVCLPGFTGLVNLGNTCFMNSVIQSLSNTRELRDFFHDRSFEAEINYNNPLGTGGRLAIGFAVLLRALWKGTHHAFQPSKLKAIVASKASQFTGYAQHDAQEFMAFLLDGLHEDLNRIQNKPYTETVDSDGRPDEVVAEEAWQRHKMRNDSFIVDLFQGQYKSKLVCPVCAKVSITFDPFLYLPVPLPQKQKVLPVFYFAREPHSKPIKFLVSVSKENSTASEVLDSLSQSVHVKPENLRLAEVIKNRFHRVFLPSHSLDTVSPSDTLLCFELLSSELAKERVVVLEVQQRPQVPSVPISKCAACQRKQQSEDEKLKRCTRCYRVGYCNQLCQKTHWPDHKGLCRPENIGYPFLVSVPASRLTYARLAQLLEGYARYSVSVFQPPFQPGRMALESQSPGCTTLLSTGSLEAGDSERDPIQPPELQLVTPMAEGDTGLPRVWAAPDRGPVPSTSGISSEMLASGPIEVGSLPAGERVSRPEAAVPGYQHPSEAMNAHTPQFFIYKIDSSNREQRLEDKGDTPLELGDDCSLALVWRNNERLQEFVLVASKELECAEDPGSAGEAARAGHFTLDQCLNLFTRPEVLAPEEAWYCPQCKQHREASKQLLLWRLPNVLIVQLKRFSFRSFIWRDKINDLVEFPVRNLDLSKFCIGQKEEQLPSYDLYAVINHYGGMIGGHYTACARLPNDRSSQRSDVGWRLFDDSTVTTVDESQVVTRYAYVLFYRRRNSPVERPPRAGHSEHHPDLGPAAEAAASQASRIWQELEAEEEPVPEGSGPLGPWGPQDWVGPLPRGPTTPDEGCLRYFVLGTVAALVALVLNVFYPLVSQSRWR
Procedure, shortened: (§1)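 HEK293T lysate, 495 µg per sample in Tris/CHAPS/IGEPAL buffer with protease inhibitors, was treated in triplicate with fragment at 200 µM or vehicle for 3 h and then with Biotin-Ahx-Ub-VS at 0.5 µM final for 1 h. Labelled DUBs were NeutrAvidin-enriched, digested with LysC and trypsin, and run by diaPASEF LC-MS/MS. Spectronaut label-free quantities were global-median-normalised, and values are average log2 fragment/vehicle ratios by unpaired t-test on proteins with ≥2 unique peptides.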

USP24 = USP24 (UniProt Q9UPU5)
Procedure, shortened: as §1

USP25 = molecular target: T2, USP25 (UniProt Q9UHP3)
T2 sequence (whole entry): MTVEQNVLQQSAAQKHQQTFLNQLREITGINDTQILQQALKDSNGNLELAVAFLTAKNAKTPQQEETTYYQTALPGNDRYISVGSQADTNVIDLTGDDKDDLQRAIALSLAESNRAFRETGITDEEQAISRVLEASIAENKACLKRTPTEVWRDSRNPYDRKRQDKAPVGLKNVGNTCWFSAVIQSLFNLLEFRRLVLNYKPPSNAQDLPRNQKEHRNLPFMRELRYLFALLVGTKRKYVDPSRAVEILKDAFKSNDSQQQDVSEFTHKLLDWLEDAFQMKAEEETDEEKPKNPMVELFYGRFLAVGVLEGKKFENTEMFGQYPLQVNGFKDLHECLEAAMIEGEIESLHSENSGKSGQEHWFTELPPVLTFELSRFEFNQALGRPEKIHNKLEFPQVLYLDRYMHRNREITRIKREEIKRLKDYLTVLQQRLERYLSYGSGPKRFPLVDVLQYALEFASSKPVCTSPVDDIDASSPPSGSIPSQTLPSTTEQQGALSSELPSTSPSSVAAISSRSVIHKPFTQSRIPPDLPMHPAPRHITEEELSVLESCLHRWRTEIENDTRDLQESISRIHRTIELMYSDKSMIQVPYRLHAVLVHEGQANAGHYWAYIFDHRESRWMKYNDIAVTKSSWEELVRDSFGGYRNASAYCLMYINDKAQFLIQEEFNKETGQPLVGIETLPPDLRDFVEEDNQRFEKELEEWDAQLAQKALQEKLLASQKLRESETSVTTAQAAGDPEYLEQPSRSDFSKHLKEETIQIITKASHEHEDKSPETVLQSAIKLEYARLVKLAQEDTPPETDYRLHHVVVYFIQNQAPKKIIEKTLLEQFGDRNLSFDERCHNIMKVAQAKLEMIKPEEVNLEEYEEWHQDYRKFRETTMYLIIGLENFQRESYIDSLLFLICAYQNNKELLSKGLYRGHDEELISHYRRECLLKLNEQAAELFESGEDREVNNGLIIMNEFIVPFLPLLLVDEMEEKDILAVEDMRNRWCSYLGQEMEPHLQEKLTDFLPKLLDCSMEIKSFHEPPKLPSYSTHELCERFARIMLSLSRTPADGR
Procedure, shortened: as §1

USP28 = molecular target: T3, USP28 (UniProt Q96RU2)
T3 sequence (whole entry): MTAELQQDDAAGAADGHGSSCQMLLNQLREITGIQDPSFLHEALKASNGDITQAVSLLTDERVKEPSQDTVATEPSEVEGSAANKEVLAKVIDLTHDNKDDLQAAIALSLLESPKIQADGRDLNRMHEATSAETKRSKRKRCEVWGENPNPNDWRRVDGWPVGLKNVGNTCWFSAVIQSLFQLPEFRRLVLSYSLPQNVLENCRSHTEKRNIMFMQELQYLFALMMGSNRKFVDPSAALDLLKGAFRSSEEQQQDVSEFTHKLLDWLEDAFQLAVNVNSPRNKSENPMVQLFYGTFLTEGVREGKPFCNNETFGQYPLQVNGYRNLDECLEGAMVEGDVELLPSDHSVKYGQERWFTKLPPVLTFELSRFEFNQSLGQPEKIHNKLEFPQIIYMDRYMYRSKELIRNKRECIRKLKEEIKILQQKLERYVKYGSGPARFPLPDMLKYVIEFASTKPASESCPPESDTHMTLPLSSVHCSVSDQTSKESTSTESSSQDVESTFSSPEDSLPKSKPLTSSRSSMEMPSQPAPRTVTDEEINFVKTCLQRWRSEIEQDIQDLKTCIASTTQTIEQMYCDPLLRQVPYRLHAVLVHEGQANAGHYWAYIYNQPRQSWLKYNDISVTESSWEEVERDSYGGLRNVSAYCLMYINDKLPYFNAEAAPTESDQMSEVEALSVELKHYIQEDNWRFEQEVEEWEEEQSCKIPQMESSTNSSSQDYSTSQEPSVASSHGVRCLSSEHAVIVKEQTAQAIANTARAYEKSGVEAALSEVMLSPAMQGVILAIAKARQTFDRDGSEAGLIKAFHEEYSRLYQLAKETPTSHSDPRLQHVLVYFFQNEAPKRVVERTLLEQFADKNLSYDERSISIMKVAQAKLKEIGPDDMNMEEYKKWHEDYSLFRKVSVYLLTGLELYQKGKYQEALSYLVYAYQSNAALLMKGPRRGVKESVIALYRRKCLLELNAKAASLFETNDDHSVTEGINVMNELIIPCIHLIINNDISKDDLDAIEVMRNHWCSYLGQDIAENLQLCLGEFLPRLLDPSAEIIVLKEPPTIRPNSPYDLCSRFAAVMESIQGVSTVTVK
Procedure, shortened: as §1

Measured: log2 ratio of Biotin-Ahx-Ub-VS probe labelling

Sequence of USP24 (Q9UPU5 whole entry): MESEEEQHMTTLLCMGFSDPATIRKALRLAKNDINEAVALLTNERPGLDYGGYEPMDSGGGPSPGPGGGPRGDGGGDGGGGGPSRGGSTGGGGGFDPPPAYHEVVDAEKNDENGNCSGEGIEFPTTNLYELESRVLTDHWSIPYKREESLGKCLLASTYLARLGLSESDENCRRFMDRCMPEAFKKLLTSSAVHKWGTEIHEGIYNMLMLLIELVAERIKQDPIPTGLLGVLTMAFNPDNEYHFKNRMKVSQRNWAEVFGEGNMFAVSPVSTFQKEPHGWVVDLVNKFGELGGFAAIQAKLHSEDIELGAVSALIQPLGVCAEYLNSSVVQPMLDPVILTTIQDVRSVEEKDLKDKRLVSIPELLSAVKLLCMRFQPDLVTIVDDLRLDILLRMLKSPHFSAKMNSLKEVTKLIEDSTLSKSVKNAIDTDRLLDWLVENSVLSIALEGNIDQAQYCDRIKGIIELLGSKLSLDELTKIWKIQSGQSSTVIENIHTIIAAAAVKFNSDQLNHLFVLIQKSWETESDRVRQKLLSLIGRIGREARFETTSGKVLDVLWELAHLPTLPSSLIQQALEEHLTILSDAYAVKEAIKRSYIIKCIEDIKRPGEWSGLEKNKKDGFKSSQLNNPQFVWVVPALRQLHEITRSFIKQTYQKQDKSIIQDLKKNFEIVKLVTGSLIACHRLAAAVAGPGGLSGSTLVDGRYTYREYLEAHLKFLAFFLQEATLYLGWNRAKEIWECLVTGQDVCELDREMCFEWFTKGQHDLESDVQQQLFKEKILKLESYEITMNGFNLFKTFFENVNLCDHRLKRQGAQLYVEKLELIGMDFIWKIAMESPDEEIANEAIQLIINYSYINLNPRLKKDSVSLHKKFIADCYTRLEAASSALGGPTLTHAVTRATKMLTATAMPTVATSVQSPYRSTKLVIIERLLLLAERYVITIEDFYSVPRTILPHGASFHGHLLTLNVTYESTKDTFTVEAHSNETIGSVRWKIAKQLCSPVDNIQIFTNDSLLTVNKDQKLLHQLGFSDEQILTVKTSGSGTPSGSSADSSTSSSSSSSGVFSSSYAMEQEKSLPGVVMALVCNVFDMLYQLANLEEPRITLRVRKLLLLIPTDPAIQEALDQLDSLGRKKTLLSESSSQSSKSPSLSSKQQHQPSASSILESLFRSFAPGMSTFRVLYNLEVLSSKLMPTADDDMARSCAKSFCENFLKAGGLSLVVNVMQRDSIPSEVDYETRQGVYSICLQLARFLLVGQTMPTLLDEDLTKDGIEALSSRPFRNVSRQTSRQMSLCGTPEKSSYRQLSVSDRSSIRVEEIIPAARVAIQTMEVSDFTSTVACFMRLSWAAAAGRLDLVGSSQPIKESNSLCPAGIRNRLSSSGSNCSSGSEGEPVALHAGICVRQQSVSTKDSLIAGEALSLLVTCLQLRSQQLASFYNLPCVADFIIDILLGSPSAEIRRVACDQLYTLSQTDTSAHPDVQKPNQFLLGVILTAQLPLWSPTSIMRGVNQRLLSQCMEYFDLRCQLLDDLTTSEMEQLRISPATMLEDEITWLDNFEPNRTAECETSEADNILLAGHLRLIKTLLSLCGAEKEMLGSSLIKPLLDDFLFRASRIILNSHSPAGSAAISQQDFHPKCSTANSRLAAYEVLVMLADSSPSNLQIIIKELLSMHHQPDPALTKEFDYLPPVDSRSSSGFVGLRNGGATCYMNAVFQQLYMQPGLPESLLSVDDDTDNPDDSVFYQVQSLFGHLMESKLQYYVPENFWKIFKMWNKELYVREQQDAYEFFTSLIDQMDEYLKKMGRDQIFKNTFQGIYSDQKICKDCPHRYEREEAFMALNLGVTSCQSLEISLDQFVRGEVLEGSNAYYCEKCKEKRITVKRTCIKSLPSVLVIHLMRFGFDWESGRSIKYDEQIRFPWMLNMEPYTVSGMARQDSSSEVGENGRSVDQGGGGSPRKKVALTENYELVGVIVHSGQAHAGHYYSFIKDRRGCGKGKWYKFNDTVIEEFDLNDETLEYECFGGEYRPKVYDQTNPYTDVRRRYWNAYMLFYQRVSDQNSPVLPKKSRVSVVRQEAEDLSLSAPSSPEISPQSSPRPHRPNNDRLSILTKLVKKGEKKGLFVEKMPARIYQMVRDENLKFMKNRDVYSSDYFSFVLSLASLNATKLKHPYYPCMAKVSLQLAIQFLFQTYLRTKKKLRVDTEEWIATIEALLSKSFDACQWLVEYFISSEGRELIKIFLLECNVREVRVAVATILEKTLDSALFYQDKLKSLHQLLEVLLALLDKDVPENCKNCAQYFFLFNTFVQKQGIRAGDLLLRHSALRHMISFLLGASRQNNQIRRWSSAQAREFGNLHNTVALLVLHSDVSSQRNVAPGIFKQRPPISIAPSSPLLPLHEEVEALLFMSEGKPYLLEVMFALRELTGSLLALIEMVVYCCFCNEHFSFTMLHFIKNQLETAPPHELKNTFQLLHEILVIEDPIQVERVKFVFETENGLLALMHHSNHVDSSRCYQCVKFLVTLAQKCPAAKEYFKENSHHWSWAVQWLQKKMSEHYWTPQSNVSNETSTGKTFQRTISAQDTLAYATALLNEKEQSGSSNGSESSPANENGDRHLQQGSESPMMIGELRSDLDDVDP

O=C(CCl)NCC1(c2ccccc2)CC1
inactive: USP19 -0.058 | USP24 -0.208 | USP25 -0.366 | USP28 -0.447

Source: the supplement of paper PMC11732987, “Enantioselective OTUD7B fragment discovery through chemoproteomics screening and high-throughput optimisation” (Communications Chemistry, 2025)
